# Compound activity (PubChem)
# The list is not random: actives were taken first. Their share in the collection is about 5.2%.
# Sfp inh – blocks B. subtilis Sfp PPTase activity. Q9F4F7. Potency, µM, actives largely listed as inhibitors. Biochemical Sfp PPTase activity, qHTS. hit rate 3.5% among 310,000;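 note: the enzyme is Sfp with the accession as filed and its product quenches rhodamine fluorescence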
#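 Fluorescence-quenching assay with 15 nM Sfp, 5 uM rhodamine-CoA and 12.5 uM BHQ-2-labelled ybbR peptide in pH 7.6 Hepes/MgCl2 buffer. Enzyme was pre-incubated with compound for 15 min at room temperature. Rate was taken from the 30-min fluorescence change (525/598 nm).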
# Tau fluor counter – counter-screen for tau fibril formation inhibitors. tau K18 P301L Alexa594 fluorescence, heparin fibrillization. Potency, µM (highest dose often 57.7 µM). hit rate 0.93% among 280,000; note: nearly all actives have a fitted effect of over 55% in size
#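 Human tau K18 P301L (15 uM unlabeled, 0.24 uM Alexa 594-labeled) in 100 mM sodium acetate pH 7 with 20 uM heparin, 6 hr at 37 C. ThT 30 uM added, 1 hr ambient; Alexa 594 FP and total fluorescence read at 555/632 nm.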
# Tau fibril ThT – blocks human tau fibril formation measured by thioflavin T | P10636 | recombinant tau K18 P301L (four-repeat tau fragment), heparin-induced fibrillization, ThT fluorescence | Potency, µM (top dose mostly 57.4 µM), actives largely listed as inhibitors | hit rate 2.1% among 270,000; note: nearly all actives have a fitted effect of over 55% in size
# Target sequence (P10636 561-689 P618L limits assumed): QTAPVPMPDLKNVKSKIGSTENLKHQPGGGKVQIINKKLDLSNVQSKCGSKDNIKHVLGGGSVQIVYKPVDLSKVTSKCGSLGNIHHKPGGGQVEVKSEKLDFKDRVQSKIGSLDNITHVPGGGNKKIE
#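 Recombinant human tau K18 fragment […] carrying P301L, 15 uM unlabeled plus 0.24 uM Alexa 594-labeled, was fibrillized with 20 uM heparin in 100 mM sodium acetate pH 7 for 6 hr at 37 C; 30 uM ThT fluorescence read after 1 hr.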
# Coupling enz – counter-screen for Giardia aldolase inhibitors: coupling enzyme system | coupling enzyme system counterscreen, AmpLite Red fluorescence | hit rate 0.67% among 290,000 | activity change, negative = inhibition, % at 58.2 µM, hits read low; in the data active = activity change below about -30%
#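 Final compound at 57.5 uM, incubated 10 min at RT with coupling enzyme reagent (glyceraldehyde-3-phosphate), then 20 min with substrate and AmpLite Red detection. Fluorescence read at 525/598 nm; tests interference with the coupling assay, not aldolase inhibition.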
# Tau FP inhib – blocks human tau fibril formation measured by polarization | K18 P301L tau heparin fibrillization, Alexa594 FP, 6 h | Potency, µM (titrated, usually from 57.7 µM), actives largely listed as inhibitors | hit rate 0.39% among 280,000 | P10636; note: nearly all actives have a fitted effect of over 55% in size
#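 Compound effects on tau fibrillization are measured by Alexa 594 fluorescence polarization (ex 555, em 632 nm). K18 P301L tau is used at 15 uM with 0.24 uM labeled tracer, and 20 uM heparin induces aggregation over 6 hr at 37 C.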
# Sfp PPTase conf – confirmation of Bacillus subtilis Sfp PPTase inhibitors | AID 2701 | shares compounds with Sfp inh | Sfp PPTase enzymatic assay, qHTS titration | hit rate 79% among 380 | Potency, µM (titrated, usually from 114 µM), usual class: inhibitors
# Target sequence (Q9F4F7 whole entry, looked up): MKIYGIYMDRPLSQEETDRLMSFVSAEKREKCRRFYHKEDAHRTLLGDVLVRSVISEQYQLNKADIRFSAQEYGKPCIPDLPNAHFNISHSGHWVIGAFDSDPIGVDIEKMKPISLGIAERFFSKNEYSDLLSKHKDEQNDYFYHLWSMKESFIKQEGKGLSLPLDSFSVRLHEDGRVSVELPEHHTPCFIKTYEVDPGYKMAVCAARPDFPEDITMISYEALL
# Sfp PPTase gel – Blocks Sfp PPTase activity, gel read-out; shares compounds with Sfp inh; purified Sfp, gel-based phosphopantetheinylation read-out; Potency, µM, usual class: inhibitors; hit rate 20% among 210; AID 2707;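 active = potency below 100 µM; inconclusive = dose-dependent response but potency above 100 µM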;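 note: potency is an IC50 for inhibitors of Sfp transfer activity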
# Numbers stand for hits; - = inactive; ? = inconclusive; . = no result given; ! = not confirmed by another sample; [ ] = dose if it differs, or a comment. Unless noted, calls come from the whole dose curve; as a rule, active = well fitted curve in the direction sought with a large enough effect; inconclusive = small, poorly fitted or top-dose-only effect, or another doubt; inactive = no such curve, though single readings can be large; an effect the other way counts as inactive or inconclusive.
SMILES,Sfp inh,Tau fluor counter,Tau fibril ThT,Coupling enz,Tau FP inhib,Sfp PPTase conf,Sfp PPTase gel
Cc1c(Cl)cccc1NC(=O)CSc1nc2ncccc2o1,.,-,-,.,-,.,.
COc1ccc(Nc2nc3[nH]c(=O)cc(O)c3s2)cc1,4µM,-,-,-,-,19µM,-
O=C1CC(c2ccccc2)Cc2[nH]c(=O)c(C(=O)Nc3cccc(F)c3)cc21 (stereo not drawn),.,-,-,.,-,.,.
Cc1ccc(C)c(C(=O)CSc2nc(-c3ccccc3)nc3c2CCCC3)c1,.,-,-,.,-,.,.
CC1=NNC(=O)/C1=C\c1cn(-c2ccccc2)nc1-c1ccccc1,3.55µM,-,-,-,-,41.8µM,18.5µM
O=c1c(-c2ccco2)[n+]([O-])c2ccccc2n1OCc1ccccc1,?,-,-,-,-,.,.
c1ccc2c(c1)[nH]c1nc(SCCN3CCOCC3)nnc12,4.47µM,-,-,-,-,9.37µM,.
COc1ccc(CNC(=O)c2oc3c(c2C)-c2nn(Cc4ccc(Cl)cc4)cc2CC3)cc1,.,-,-,.,-,.,.
Cc1nc2ccccc2c2oc(C(=O)N3CCC(C)CC3)cc12,-,.,.,-,.,.,.
CCc1ccc(C2CC(=O)N(c3cccc(C(F)(F)F)c3)C3=C2C(=O)OC3)cc1 (stereo not drawn),.,-,-,.,-,.,.
CCOc1ccc(NC(=O)Cn2cc(C(=O)c3ccc(OCC)cc3)c(=O)c3cc4c(cc32)OCCO4)cc1,.,-,-,.,-,.,.
COc1ccc(-c2noc(CCCC(=O)Nc3cccc(Cl)c3C)n2)cc1,.,-,-,.,-,.,.
CCN1CCc2c(sc(-n3cccc3)c2C(C)NC(=O)Nc2cc(Cl)c(OC)cc2OC)C1 (stereo not drawn),.,?,?,.,-,.,.
CC(O)c1cccc2cc(C(O)CNC(C)(C)C)oc12 (stereo not drawn),-,.,.,-,.,.,.
CC1=C(C(N)=O)N2C(=O)[C@@H](NC(=O)Cc3ccccc3)C2SC1 (stereo partly drawn),25µM,-,-,-,-,4.5µM,0.92µM
CCN1CCc2nc(N)sc2C1,11µM,-,-,-,-,12µM,?
CCN(CC)c1ccc(NC(=O)c2ccccc2)cc1S(=O)(=O)Nc1ccccc1OC,3.16µM,-,-,-,-,6.63µM,.
CC1=C(C(=O)c2ccccc2)C(c2ccc(O)cc2)NC(=S)N1 (stereo not drawn),-,-,-,-,-,.,.
CCC(C)(C)n1nnnc1C(c1ccc(O)c(OC)c1)N1CCc2ccccc2C1 (stereo not drawn),3.5µM,-,?,-,-,5.9µM,.
CCN1CCN(C(=S)c2ccc(Cl)cc2)CC1,2.24µM,-,?,-53.7,?,13.2µM,-
CC(=O)N1CCN(c2ccc(NCc3ccc4c(c3)OCO4)cc2)CC1,15.8µM,?,15.8µM,-33.4,?,21µM,-
Cc1cc(C)n2[nH]c(=O)c(N=Nc3ccc(S(N)(=O)=O)cc3)c2n1,-,-,?,-,-,.,.
CC(C)(C)NS(=O)(=O)c1ccc(Oc2ncc(C(F)(F)F)cc2Cl)cc1,25µM,-,-,-,-,53µM,-
O=C(/C=C/c1ccco1)NCc1ccco1,-,-,?,-,?,.,.
CCN(CC)C1=CC(=O)OC12CCCCC2,35.5µM,-,-,-,-,?,.
SMILES,Sfp inh,Tau fluor counter,Tau fibril ThT,Coupling enz,Tau FP inhib,Sfp PPTase conf,Sfp PPTase gel
Cc1ccc(-c2nc3cnccn3c2Nc2c(C)cccc2C)o1,0.5µM,-,?,-,?,4.2µM,-
CC1=NN(c2ccccc2)C(=O)/C1=C/c1cccs1,-,-,?,-,-,.,.
N#C/C(=C/c1ccc(N2CCOCC2)o1)c1ccc(Cl)cc1,0.708µM,?,15.8µM,-46.7,?,13.2µM,.
CC1=CSC2=NC(=O)/C(=C\c3cccn3-c3ccc([N+](=O)[O-])cc3)C(=N)N12,1µM,-,?,-,-,37.3µM,-
COc1ccc(N2CCN(CCCNC(=O)c3cnn(-c4ccc(C)cc4)c3-n3cccc3)CC2)cc1,.,-,?,.,?,.,.
CCN(CC)C(=O)Cn1cc(SCC(=O)Nc2cccc(C)c2)c2ccccc21,.,-,-,.,-,.,.
CN(Cc1ccco1)C(=O)CCc1nc2sc3c(c2c(=O)[nH]1)CCCC3,-,.,.,-,.,.,.
COC(=O)c1cc(=O)c(O)c2c(O)c(O)ccc2c1,31.6µM,?,3.55µM,-30.6,7.94µM,9.37µM,-
CSc1ncc(C(=O)Nc2ccccc2C(F)(F)F)c(-c2ccccc2)n1,.,-,-,.,-,.,.
Nc1c(C(=O)Nc2ccccc2)sc2nc(-c3cccnc3)ccc12,7.9µM,-,?,-,-,30µM,?
CCCCN(CCCC)CC(O)c1cc(Cl)cc2c1-c1ccc(Cl)cc1/C2=C/c1ccc(Cl)cc1 (stereo not drawn),44.7µM,.,.,.,.,41.8µM,?
Cc1ccc(-c2cc(C(=O)O)c3cc(Br)ccc3n2)o1,3.2µM,-,20µM,-,?,3.7µM,-
COc1ccccc1Nc1nc(C)cc(C)c1C(N)=O,-,-,-,-,-,.,.
Cc1ccc(C)c(OCCn2cc(C(=O)c3cccs3)c3ccccc32)c1,.,?,-,.,?,.,.
CC(=O)O[C@@]12CO[C@@H]1C[C@H](O)[C@@]1(C)C(=O)[C@H](O)C3=C(C)[C@@H](OC(=O)C(O)[C@@H](NC(=O)OC(C)(C)C)c4ccccc4)C[C@@](O)([C@@H](OC(=O)c4ccccc4)[C@H]21)C3(C)C (stereo partly drawn),6.31µM,.,.,.,.,14.8µM,-
C/C(=N\Nc1nc2ccccc2[nH]1)c1ccccn1,-,.,.,-,.,.,.
NC(=O)c1c(NC(=O)C2CCCO2)sc2c1CCCC2 (stereo not drawn),1.26µM,-,-,-,-,13.2µM,.
CC(C)c1ccc(Cn2ccc3c4c(N)nc(NC5CC5)nc4ccc32)cc1,5.01µM,?,-,-,-,13.2µM,?
O=C(OC[C@@H]1O[C@@](O)(COC(=O)c2cccnc2)[C@H](OC(=O)c2cccnc2)[C@H]1OC(=O)c1cccnc1)c1cccnc1,-,-,?,-,?,.,.
COc1ccc(NC(=O)N2CCc3nc(COc4ccccc4)c4c(c3C2)CO[C@@H](C)C4)cc1,-,-[11.6 µM],?,-,-[11.6 µM],.,.
COc1ccc(CCNC(=O)/C=C/c2ccco2)cc1,-,.,.,-,.,.,.
CCN(CC)c1ccc(NC(=O)COC(=O)/C=C/c2nc3ccccc3s2)cc1,-,?,?,-,-,.,.
N#Cc1cccc(NC(=O)C2CCN(c3cnccn3)CC2)c1,.,-,-,.,-,.,.
CCOc1ccc(S(=O)(=O)N(C)CC(=O)NCc2ccco2)cc1,-,.,.,-,.,.,.
Cc1ccc(-c2nn[nH]n2)o1,25µM,-,-,-,-,12µM,-
COCCn1c(=O)cnc2cnc(OC)nc21,-,.,.,-,.,.,.
N[C@@H](CO)C(=O)NNCc1ccc(O)c(O)c1O,28µM,.,.,-,.,?,19µM
CC(=O)c1ccc(N2CCN(C(=O)C3CCN(S(=O)(=O)c4c(C)noc4/C=C/c4ccccc4F)CC3)CC2)cc1,.,-,-,.,-,.,.
COc1ccc(C(=O)/C=C/C(=O)N(CC(=O)NC2CCCCC2)Cc2cccs2)c(O)c1,3.16µM,-,?,-,-,3.32µM,2.06µM
Cc1sc(NC(=O)c2ccccc2)c(C(=O)c2ccccc2)c1C,13µM,-,?,-,-,13µM,.
